We go through 16 molecules from PMC11062922 (Nature Chemical Biology, 2023).

Where two headings read alike, the source gives them in different places.

Parameters in all cases: species or system human, MV4-11 + K-562 + COLO205 + SK-N-BE2 + OVCAR-8
For one test, the system named is PIK3CD. Conditions: read-out: apparent Kd, compound concentrations: 100 nM and 1000 nM (sheet 'Samples'), n = 1.
The test system of a further test is NUAK2. Conditions: read-out: apparent Kd, n = 1.
Another test relates to PAK6. Conditions: read-out: apparent Kd, n = 1.
The next test deals with AURKB. The following applies: read-out: apparent Kd, n = 1.
Another test has as its system ACVR1B. Conditions: read-out: apparent Kd, n = 1.
The subject of the next test is IRAK3. The following applies: read-out: apparent Kd, n = 1.
A further test relates to CDC42BPB. Conditions: read-out: apparent Kd, n = 1.
The test system of another test is CIT. The following applies: read-out: apparent Kd, n = 1.
The subject of the next test is PRKCA. Conditions: read-out: apparent Kd; compound concentrations:100 nM and 1000 nM (sheet 'Samples'); n = 1.
A further test relates to RPS6KB1. Conditions: read-out: apparent Kd, n = 1.
In a further test the test system is EPHB1. Conditions: read-out: apparent Kd; compound concentrations:100 nM and 1000 nM (sheet 'Samples'); n = 1.
In a further test the test system is LCK. Conditions: read-out: apparent Kd; compound concentrations:100 nM and 1000 nM (sheet 'Samples'); n = 1.
A further test deals with MAP3K11. Conditions: read-out: apparent Kd; compound concentrations:100 nM and 1000 nM (sheet 'Samples'); n = 1.
A further test concerns MAPK14. Conditions: read-out: apparent Kd; compound concentrations:100 nM and 1000 nM (sheet 'Samples'); n = 1.
A further test relates to PTK6. The following applies: read-out: apparent Kd; compound concentrations:100 nM and 1000 nM (sheet 'Samples'); n = 1.
The subject of a further test is TTK. The following applies: read-out: apparent Kd, n = 1.
A further test concerns RPS6KA3. Conditions: read-out: apparent Kd; compound concentrations: 100 nM and 1000 nM (sheet 'Samples'), CATDS: 1.1263723561624001E-2; n = 1.
Where [1] appears, read: compound concentrations:100 nM and 1000 nM (sheet 'Samples').

`CS(=O)(=O)Nc1cccc(-c2ccc3c(NC(=O)C4CC4)n[nH]c3c2)c1` [SB-742864]: the potency estimated from few doses in the test on PIK3CD (CATDS: 0.40980617743007602) is 162 nM.

As for `CCN(CC)Cc1ccc(Nc2nccc(-c3cnn4ncccc34)n2)cc1` [GW780056X], the potency estimated from few doses in the test on NUAK2 (compound concentrations: 100 nM and 1000 nM (sheet 'Samples'), CATDS: 2.1304819470262599E-2) is 1070 nM; in the test with PAK6 (compound concentrations: 100 nM and 1000 nM (sheet 'Samples'), CATDS: 1.8956003976459398E-2), 1620 nM.

Take `CN(c1ccc(NC(=O)NCCN2CCOCC2)cc1)c1ccnc(Nc2ccc(CS(C)(=O)=O)cc2)n1.Cl` [GW830365A]: the potency estimated from few doses with AURKB (compound concentrations: 100 nM and 1000 nM (sheet 'Samples'), CATDS: 8.1167400456920294E-2) was 384 nM.

For `COc1ccc(Nc2nccc(-c3ccc(NC(=O)c4cc5cc(F)ccc5[nH]4)cc3)n2)cc1` [GSK1229496A], the potency estimated from few doses in the test with ACVR1B (compound concentrations: 100 nM and 1000 nM (sheet 'Samples'), CATDS: 0.38937877773487001) was 643 nM.

Consider `COC(=O)c1cccc(NC(=O)NC2CCN(c3ccnc(Nc4cc(OC)c(OC)c(OC)c4)n3)C2)c1` (stereo not shown) [GSK1379767A], for which the potency estimated from few doses in the test on IRAK3 (compound concentrations: 100 nM and 1000 nM (sheet 'Samples'), CATDS: 0.12620401960154601) is 1050 nM; in the test on PIK3CD (CATDS: 0.49933192218353101), 112 nM.

Consider `CCn1c(-c2nonc2N)nc2c(C#CC(C)(C)O)nc(O[C@@H](CN)c3ccccc3)cc21.O=C(O)C(F)(F)F` [GSK1007102B], for which the potency estimated from few doses in the test on CDC42BPB (setting [1]) was 1280 nM; in the test with CIT (setting [1]), 21.1 nM; in the test with PAK6 (setting [1]), 1090 nM; in the test on PRKCA, 1410 nM; in the test on RPS6KB1 (setting [1]) it was 1890 nM.

As for `CS(=O)(=O)CCn1c(=O)c(Oc2ccc(F)cc2F)cc2cnc(NC3CCOCC3)nc21` [RO5027956-000], the potency estimated from few doses was 892 nM in the test on EPHB1; 1160 nM in the test on LCK; 1930 nM in the test on MAP3K11; 17.9 nM in the test on MAPK14; 1310 nM in the test with PTK6.

For `CN(C)CC(O)COc1ccc(Nc2nccc(-c3cnn4nc(N5CCOCC5)ccc34)n2)cc1` (stereo not shown) [GW767488X], the potency estimated from few doses in the test on CIT (setting [1]) is 998 nM; with IRAK3 (setting [1]), 64.8 nM; in the test on TTK (setting [1]) it was 2040 nM.

`Nc1nc(Nc2ccccc2)cc(-c2ccc3c(N)n[nH]c3c2)n1` [GSK2225749A]: the potency estimated from few doses with ACVR1B (setting [1]) was 293 nM.

For the molecule `COc1cc[nH]c1/C=C1\C(=O)Nc2ccc(F)c(C#CC3(O)CCNCC3)c21.Cl` [RO0282986-001], the potency estimated from few doses in the test on RPS6KA3 is 868 nM; with TTK (compound concentrations: 100 nM and 1000 nM (sheet 'Samples'), CATDS: 9.4369633718921209E-3) it was 1690 nM.

As to `O=C(O)C(F)(F)F.O=c1[nH]ccc2nc(N[C@@H]3CCNC3)nc(Nc3cc(Cl)cc(Cl)c3)c12` [GSK2188764A], the potency estimated from few doses in the test with CDC42BPB (setting [1]) was 1870 nM; in the test with MAP3K11, 813 nM; in the test with PAK6 (setting [1]), 538 nM; with PRKCA it was 905 nM; in the test with RPS6KB1 (setting [1]), 1520 nM.

In the case of `CC(C)Oc1ccc2c(-c3ccnc(Nc4ccc(N5CCN(C)CC5)cc4)n3)cnn2n1` [GW696155X], the potency estimated from few doses in the test with IRAK3 (setting [1]) is 464 nM; in the test on NUAK2 (setting [1]), 600 nM.

As for `CC(C)Nc1cc(-c2ccc3c(N)n[nH]c3c2)nc(N)n1` [GSK2221681A], the potency estimated from few doses in the test with ACVR1B (setting [1]) was 803 nM.

Regarding `Cl.Cl.NCC(NC(=O)c1cc(-c2ccnc3[nH]ccc23)cs1)c1ccccc1.NCC(NC(=O)c1cc(-c2ccnc3[nH]ccc23)cs1)c1ccccc1` (stereo not shown) [GSK1229959A], the potency estimated from few doses was 8.96 nM in the test with CDC42BPB (compound concentrations: 100 nM and 1000 nM (sheet 'Samples'), CATDS: 9.85023329891931E-2); 113 nM in the test on CIT (compound concentrations: 100 nM and 1000 nM (sheet 'Samples'), CATDS: 3.2542810657946203E-2); 13.2 nM in the test on PIK3CD (CATDS: 7.85579878499649E-2); 679 nM with RPS6KB1 (compound concentrations: 100 nM and 1000 nM (sheet 'Samples'), CATDS: 2.0581414615248698E-2).

Take `Nc1nc(-c2ccc3c(N)n[nH]c3c2)cc(N2CCCC(NC(=O)c3ccccc3)C2)n1` (stereo not shown) [GSK2286775B]: the potency estimated from few doses in the test with AURKB (setting [1]) was 414 nM.

Turning to `COc1cc2ncn(-c3cc(OCc4ccccc4S(C)(=O)=O)c(C#N)s3)c2cc1OC` [GSK319347A], the potency estimated from few doses in the test on AURKB (compound concentrations: 100 nM and 1000 nM (sheet 'Samples'), CATDS: 0.10534744790645301) is 893 nM.
